C8 TRAIL sens: caspase-8 TRAIL sensitization; inhibition (viability loss, TRAIL sensitization), % at 10 µM; NB7+C8 cells + TRAIL, ATPlite viability luminescence; hit rate 1% among 360,000;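 active means compounds causing at least 50% loss of cell viability in the single-dose screen, relative to plate controls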
SENP7 inh: blocks the human protease SENP7. inhibition, % at 5 µM. hit rate 1.5% among 330,000. Q9BQF6. AID 434973. recombinant SENP7, Z-RLRGG-aminoluciferin luminescence, 40 min;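 active means inhibition above about 50% at the single test dose, limit read from the data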;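 further: plate controls were DMSO with enzyme for no effect and no enzyme buffer wells for full effect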
Target sequence (Q9BQF6 706-1050 limits assumed): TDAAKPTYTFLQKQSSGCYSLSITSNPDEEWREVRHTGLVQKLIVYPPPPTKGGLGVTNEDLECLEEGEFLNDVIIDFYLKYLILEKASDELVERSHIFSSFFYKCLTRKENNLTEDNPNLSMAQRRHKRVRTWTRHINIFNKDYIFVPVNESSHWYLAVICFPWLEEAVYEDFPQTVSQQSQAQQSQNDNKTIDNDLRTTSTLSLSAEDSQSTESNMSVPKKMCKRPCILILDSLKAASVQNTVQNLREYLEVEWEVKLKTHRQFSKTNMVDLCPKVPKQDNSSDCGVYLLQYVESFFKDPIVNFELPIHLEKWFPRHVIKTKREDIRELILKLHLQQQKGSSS
SENP8 block-1: SENP8 protease inhibition. purified SENP8, Z-RLRGG-aminoluciferin cleavage, luminescence. Q96LD8. hit rate 1.2% among 330,000. inhibition, % at 10 µM; in the data active means inhibition above about 50%
PPC-1+TRAIL kill: compounds killing PPC-1 cancer cells with TRAIL present (potentiator screen, no TRAIL-free arm). hit rate 0.41% among 220,000. PPC-1 cells + TRAIL, ATPLite viability luminescence. cell killing (% activity), % at 4 µM or 5 µM;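 active means cell killing above 50% in the first pass at 4 µM, then a duplicate retest at 5 µM averaging 50% or more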;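 further: plate controls were cells with TRAIL plus DMSO for no effect and medium-only wells lacking cells for full effect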
SENP6 block: SENP6 protease inhibition. Q9GZR1. inhibition, % at 10 µM. AID 2599. hit rate 1.8% among 330,000. Recombinant SENP6 catalytic domain, aminoluciferin luminescence;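 active means inhibition above about 50% at the single tested dose, limit read from the data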;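 further: plate controls were DMSO wells with enzyme for no effect and DMSO wells lacking enzyme for full effect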
SENP8 block-2: inhibitors of human SENP8 protease. AID 602440. recombinant SENP8, Nedd8 substrate fluorescence. hit rate 0.64% among 360,000. inhibition, % at 20 µM; in the data active means inhibition mostly above about 40%, no sharp cut-off; inactive means mostly below about 27%
SENP8 confirm: confirmation of human SENP8 protease inhibitors; shares compounds with SENP7 inh; Recombinant SENP8, Z-RLRGG-aminoluciferin luminescence, 60 min; inhibition, % at 12.5 µM; hit rate 40% among 6,200; AID 488912;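 active means mean inhibition across replicates above about 50%, limit read from the data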
SENP6 conf: confirmation of human SENP6 protease inhibitors; shares compounds with SENP7 inh; recombinant SENP6, Z-RLRGG-aminoluciferin luminescence; inhibition, % at 12.5 µM; hit rate 58% among 6,200; AID 488915
SENP7 confirm: human SENP7 inhibition, confirmed. shares compounds with SENP7 inh. recombinant SENP7, Z-RLRGG-aminoluciferin luminescence, 40 min. inhibition, % at 12.5 µM. hit rate 69% among 6,200
Casp3 SENP sel: caspase-3 inhibition (SENP selectivity assay); shares compounds with SENP7 inh; purified caspase-3, Z-DEVD-aminoluciferin luminescence, 60 min; inhibition, % at 12.5 µM; hit rate 60% among 6,200; AID 488918;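 active means mean inhibition above about 50%, limit read from the data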;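 further: plate controls were enzyme with DMSO for no effect and wells without caspase-3 for full effect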
Target sequence (P42574 28-227 limits assumed): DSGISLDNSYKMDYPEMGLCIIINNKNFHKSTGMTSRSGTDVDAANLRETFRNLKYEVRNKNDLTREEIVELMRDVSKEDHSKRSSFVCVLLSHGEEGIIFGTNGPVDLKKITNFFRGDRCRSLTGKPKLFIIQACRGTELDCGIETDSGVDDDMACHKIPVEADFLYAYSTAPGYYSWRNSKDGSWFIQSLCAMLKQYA
SENP luc ctr: luminescence interference (SENP counter-screen); shares compounds with SENP7 inh; Pre-incubated SENP8/Z-RLRGG-aminoluciferin, luciferase luminescence interference; inhibition, % at 12.5 µM; hit rate 39% among 6,200; AID 488919;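 active means mean inhibition above about 50% when retested at one dose, limit read from the data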;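 further: plate controls were DMSO wells with completed reaction for no effect and substrate without enzyme for full effect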
* hit, by the source's call; x = not tested or not shown. Most compounds without a hit are left out; they make up all but 3% or so of the library.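 How the source made its calls, unless noted: active means mean inhibition above about 50% in the one-dose retest (limit read from the data); inactive means the rest.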

SMILES	C8 TRAIL sens	SENP7 inh	SENP8 block-1	PPC-1+TRAIL kill	SENP6 block	SENP8 block-2	SENP8 confirm	SENP6 conf	SENP7 confirm	Casp3 SENP sel	SENP luc ctr
N/C(=N\OC(=O)c1ccco1)c1ccc(Cl)cc1	-6.3	88.2*	79.3*	3.3	93.5*	5.0	23.2	11.7	29.8	37.8	30.0
CCCc1nc2cc3c(cc2[nH]1)n(C)c(=O)n3C	7.0	-4.0	8.3	x	-3.8	14.6	x	x	x	x	x
Cc1c(C(=O)N2c3ccccc3CC2C)oc2ccccc12 (centres undefined)	45.9	61.6*	67.5*	x	79.7*	15.4	78.0*	77.4*	90.3*	50.7*	49.8
CCc1ccc(C(=O)COC(=O)c2n[nH]c3ccccc23)cc1	2.7	74.4*	77.2*	4.0	35.3	-8.0	-15.6	78.1*	92.9*	61.3*	14.2
O=[N+]([O-])c1c(NCCCO)cc(Sc2ccc(Cl)cc2)c2nonc12	16.2	x	x	10.0	x	28.5	x	x	x	x	x
O=C(O)c1ccc(Nc2cc(Cl)c3nonc3c2[N+](=O)[O-])cc1	-4.1	4.0	4.3	-5.8	16.2	18.8	x	x	x	x	x
Cc1cccnc1NC(=O)CCCNC(=O)c1ccc(Cl)cc1	-14.9	-3.8	-2.0	x	10.5	9.0	x	x	x	x	x
O=C(COC(=O)c1ccco1)NCc1ccc2c(c1)OCO2	4.8	5.5	-2.6	6.2	57.8*	9.9	-4.4	-6.2	-8.1	1.5	-2.9
COc1ncccc1-c1nnn(-c2ccccc2)n1	22.4	87.4*	81.3*	17.0	84.1*	10.9	85.4*	88.0*	98.4*	91.0*	83.5*
Cc1ccc(Nc2nnc(SCC3CCCCO3)s2)cc1 (centres undefined)	8.7	-13.1	-15.3	14.3	-9.6	5.9	x	x	x	x	x
CN(C)c1ccc(/C=C/c2nc3ccccc3c(=O)[nH]2)cc1	90.9*	95.2*	93.0*	x	-11.8	-233.7	46.9	89.7*	102.8*	95.8*	38.5
Oc1[nH]c2ccccc2c1N=Nc1ccccc1F	-4.5	74.8*	2.5	50.0	40.9	24.5	16.0	11.3	35.4	19.5	11.0
COc1cc(C=NNc2ccccc2)ccc1OC(=O)c1ccccc1	6.7	x	x	x	x	3.8	x	x	x	x	x
Cc1ccnc(NC(=O)C2CC(=O)N(Cc3ccccc3)C2)c1 (centres undefined)	2.5	-3.8	-18.7	x	-18.1	0.3	x	x	x	x	x
COC(=O)CCc1c(C)c(C(=O)c2cc(F)c(F)c(F)c2F)c2ccccn12	-6.7	3.9	28.5	11.3	77.4*	-29.7	8.3	6.6	-8.7	-3.2	-2.6
c1ccc2sc(Nc3nc4cc5c(cc4s3)OCO5)nc2c1	10.9	63.7*	-10.7	20.5	24.5	-327.7	4.9	11.9	35.5	21.8	9.6
O=c1[nH]c2ccccc2nc1/C=C/c1ccc(O)cc1	36.0	92.1*	93.3*	11.8	93.0*	-385.4	96.8*	97.6*	102.0*	91.9*	82.9*
O=c1[nH]c2ccc(S(=O)(=O)N3CCN(c4ccc(F)cc4)CC3)cc2o1	-2.9	0.9	54.8*	15.5	13.9	4.5	6.3	6.0	-7.3	-6.2	-2.3
Nc1ccc2oc(-c3ccccc3Cl)nc2c1	47.0	76.5*	67.9*	42.2	90.6*	-239.8	89.7*	89.6*	98.7*	87.3*	79.7*
Cc1cccc(S(=O)(=O)Nc2cccc3c2C(=O)c2ccccc2-3)c1	1.9	-5.2	-4.2	14.0	1.0	16.6	x	x	x	x	x
CCc1nc2nc(C)c(NS(=O)(=O)c3ccc(C)c(C)c3)c(=O)n2[nH]1	-10.9	2.9	-1.8	x	11.2	4.8	x	x	x	x	x
CC(=O)c1ccc(NC(=O)c2cc(Cl)sc2Cl)cc1	13.1	37.4	4.3	15.2	32.3	17.5	x	x	x	x	x
O=C(/C=C/[C@H]1O[C@@H](n2cnc3c(NC(=O)c4ccccc4)ncnc32)[C@H](O)[C@@H]1O)NCc1cccs1	-16.5	x	x	x	x	26.1	x	x	x	x	x
C(=N\Nc1nc(-c2ccccc2)cs1)/c1ccco1	12.0	47.2	54.5*	23.4	72.2*	-18.2	64.6*	65.7*	87.1*	37.2	57.9*
O=C(Nc1cccs1)Nc1ccccc1Br	9.5	40.0	21.6	-11.0	50.1*	4.8	31.3	45.7	74.8*	40.7	16.8
SMILES	C8 TRAIL sens	SENP7 inh	SENP8 block-1	PPC-1+TRAIL kill	SENP6 block	SENP8 block-2	SENP8 confirm	SENP6 conf	SENP7 confirm	Casp3 SENP sel	SENP luc ctr
CC1=CC(c2ccccc2)=Nc2ccc(C)cc2N1	32.1	7.7	46.1	31.7	60.1*	-34.4	55.4*	27.8	66.4*	81.3*	80.1*
Cc1ccc(C(=O)/C=C/c2cn(CN3CCN(C)CC3)c3ccccc23)cc1	5.5	-4.0	-11.1	12.6	11.9	-278.9	x	x	x	x	x
CC1=NN(C(N)=S)C(=O)C1N=Nc1ccccc1 (centres undefined)	7.8	52.8*	59.0*	23.3	71.9*	22.8	18.9	54.8*	14.4	35.3	0.4
COCCNC(=O)C1CCCN(C(=O)c2cc(-c3ccccc3)cs2)CC1 (centres undefined)	-5.8	x	x	x	x	10.6	x	x	x	x	x
COc1ccc(O)c(CNc2ccccc2F)c1	25.8	19.8	8.8	11.9	10.7	-0.5	x	x	x	x	x
Cc1cccc(C(=O)Nc2sc3c(c2C(=O)O)CCC3)c1	3.9	87.3*	96.2*	-5.8	98.6*	-94.2	96.0*	96.4*	100.1*	95.0*	94.3*
COC(=O)c1cnc(SCC(=O)c2ccccc2)n1C	4.0	79.0*	70.9*	x	83.4*	12.8	78.7*	77.2*	92.7*	92.3*	79.9*
CC(=O)N1N=C(c2ccco2)CC1c1cccs1 (centres undefined)	5.8	-9.0	-6.7	-5.2	5.9	5.1	x	x	x	x	x
COc1ccc(-c2csc(N3C(=N)SCC3=O)n2)cc1	21.3	8.8	79.9*	25.8	73.8*	20.9	19.9	12.2	17.0	17.9	0.1
CC1CC(C)CN(c2cc(N(C)CCO)c([N+](=O)[O-])c3nonc23)C1 (centres undefined)	-1.3	0.8	4.0	20.5	-4.4	33.7	x	x	x	x	x
CC(=NOC(=O)c1ccc(Cl)cc1)c1nccs1	-8.3	x	x	x	x	0.9	x	x	x	x	x
c1ccc(-c2csc(Nc3ccccn3)n2)cc1	31.4	97.6*	93.6*	x	95.5*	21.4	-11.2	95.7*	101.5*	81.8*	79.0*
N/C(=N\OC(=O)c1ccco1)c1cccc([N+](=O)[O-])c1	-1.2	9.7	4.3	9.4	25.7	11.8	x	x	x	x	x
Cc1ccc(S(=O)(=O)Nc2ccccc2C(=O)N2CCN(C)CC2)cc1	-9.6	-2.6	4.6	x	1.8	0.9	x	x	x	x	x
Cc1cccc(Nc2nc(-c3ccccn3)cs2)n1	30.0	79.1*	70.3*	6.9	76.4*	-6.3	-4.9	78.1*	95.0*	73.8*	86.5*
